The full list was thinned out, with hits kept by preference.
KDM5B inhibitor: KDM5B demethylase inhibition; KDM5B demethylase, FDH-coupled NADH fluorescence (FDH is formaldehyde dehydrogenase); Potency, µM (highest dose often 57.7 µM), actives largely listed as inhibitors; 220,000 tested, 2.6% active; Q9UGL1; active = well fitted inhibition curve with a large enough effect; also: 0% is about no effect; nearly all actives have a fitted effect of over 70% in size
Target sequence (Q9UGL1 whole entry, looked up): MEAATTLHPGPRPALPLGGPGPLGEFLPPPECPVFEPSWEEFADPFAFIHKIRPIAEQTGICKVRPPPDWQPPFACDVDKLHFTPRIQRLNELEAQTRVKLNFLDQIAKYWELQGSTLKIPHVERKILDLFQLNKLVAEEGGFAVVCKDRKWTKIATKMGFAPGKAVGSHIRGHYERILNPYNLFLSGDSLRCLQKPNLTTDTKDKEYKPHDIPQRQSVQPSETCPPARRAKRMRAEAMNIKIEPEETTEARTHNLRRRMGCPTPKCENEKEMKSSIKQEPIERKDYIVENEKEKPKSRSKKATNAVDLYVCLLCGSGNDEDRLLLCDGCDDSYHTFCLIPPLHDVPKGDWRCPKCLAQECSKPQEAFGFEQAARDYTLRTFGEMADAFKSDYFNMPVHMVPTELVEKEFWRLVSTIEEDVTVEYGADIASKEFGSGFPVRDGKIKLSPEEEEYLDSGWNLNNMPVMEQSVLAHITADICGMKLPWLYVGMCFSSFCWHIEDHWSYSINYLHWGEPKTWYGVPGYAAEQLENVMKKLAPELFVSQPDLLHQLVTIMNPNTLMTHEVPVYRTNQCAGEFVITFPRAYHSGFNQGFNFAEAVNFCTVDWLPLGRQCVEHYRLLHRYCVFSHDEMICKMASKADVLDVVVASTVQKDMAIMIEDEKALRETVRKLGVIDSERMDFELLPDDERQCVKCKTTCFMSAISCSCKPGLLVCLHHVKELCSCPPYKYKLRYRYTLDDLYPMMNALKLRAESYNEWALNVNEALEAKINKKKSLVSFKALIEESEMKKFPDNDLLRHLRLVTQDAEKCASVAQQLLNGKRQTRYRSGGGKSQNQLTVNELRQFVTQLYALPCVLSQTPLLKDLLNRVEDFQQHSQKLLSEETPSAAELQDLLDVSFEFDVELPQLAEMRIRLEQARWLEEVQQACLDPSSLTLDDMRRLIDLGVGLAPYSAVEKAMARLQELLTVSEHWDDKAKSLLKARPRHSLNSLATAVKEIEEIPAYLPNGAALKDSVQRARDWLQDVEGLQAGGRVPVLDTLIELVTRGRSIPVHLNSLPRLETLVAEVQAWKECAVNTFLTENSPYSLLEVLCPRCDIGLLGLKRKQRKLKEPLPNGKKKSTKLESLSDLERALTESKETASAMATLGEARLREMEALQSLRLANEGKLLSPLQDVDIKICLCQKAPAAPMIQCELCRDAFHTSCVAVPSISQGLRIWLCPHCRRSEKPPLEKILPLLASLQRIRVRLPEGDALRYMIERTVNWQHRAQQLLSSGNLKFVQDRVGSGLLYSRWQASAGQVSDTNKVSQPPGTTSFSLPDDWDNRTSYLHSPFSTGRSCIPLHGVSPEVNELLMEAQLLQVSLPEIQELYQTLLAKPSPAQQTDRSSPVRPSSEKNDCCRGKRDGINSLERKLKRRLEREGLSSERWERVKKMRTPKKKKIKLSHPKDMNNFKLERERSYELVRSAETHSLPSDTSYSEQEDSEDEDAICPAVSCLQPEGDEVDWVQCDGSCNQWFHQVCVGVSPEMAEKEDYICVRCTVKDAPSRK
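Here, H3K4me3 peptide (12.5 µM in substrate mix) is demethylated by KDM5BΔAP, 200 nM final, after 10 min compound exposure. Formaldehyde product is coupled through FDH (0.25 U/mL in mix) to NADH fluorescence; 30-min ΔRFU feeds dose-response curves.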
Active calls of the source: *; i = inactive. Potency is read from the fitted curve at half-maximal effect.

SMILES | KDM5B inhibitor
O=C(CN1CCN(Cc2nc3ccsc3c(=O)[nH]2)CC1)NC1CC1 | i
Cc1sc2ncn(CC(=O)NCCCC(=O)Nc3ccc(C(C)C)cc3)c(=O)c2c1C | i
CS(=O)(=O)c1ccccc1C(=O)OCc1cccc(F)c1F | i
CCOc1cc(/C=C2/NC(=O)NC2=O)cc(Cl)c1OCc1ccc(C(=O)O)cc1 | i
O=C(C1CCCCC1)N1CCC(c2nc3ccccc3o2)CC1 | i
Cc1ccc(-n2nc(C(=O)NCCN(C)C)c(=O)n(C)c2=O)cc1 | i
O=c1cc(N2CCOCC2)oc2c(-c3ccccc3O)nccc12 | i
Cc1cc(C(=O)NCC(=O)NC2CC2)c2ccccc2n1 | i
CCN1CCC(CC(=O)N2CCC(n3c(C)cnc3C)CC2)CC1 | i
CC(=O)c1cc(Cl)ccc1OC(=O)c1ccc(C)cc1 | i
COc1ccc(CC2CCN(C(=O)c3c(C)noc3-c3ccc4c(c3)OCO4)CC2)cc1 | 20µM*
N#Cc1ccc(NCc2cc(Br)ccc2F)cc1 | i
Cc1nc2c(cnn2C(C)C)cc1C(=O)N(C)Cc1c(F)cccc1Cl | i
O=C(Cc1ccccc1)N1CCn2c(nnc2[C@@H]2C[C@@H](O)CN2Cc2ccccc2)C1 | i
COc1cccc([S+](=O)([O-])N2CCC3(C2)N=C(c2cccnc2)C(=O)N3)c1 (stereo not given) | 28µM*
CN1CCC(C(=O)N2Cc3ccccc3CC3(CCCN(C)C3)C2)CC1 (stereo not given) | i
CC(C)Cc1nc(C#N)c(NC(C)c2ccccc2)o1 (stereo not given) | i
CCC(Oc1ccccc1)C(=O)Nc1ccc(OCc2cc(=O)n3ccccc3n2)cc1 (stereo not given) | i
Cc1nnnn1CC(=O)NCc1cccnc1N(C)CCc1ccccn1 | i
O=C1N(Cc2cccc(F)c2F)CCCC12CCN(c1nc3ccccc3o1)C2 (stereo not given) | i
Cc1ccc(C)c(-c2cc3c(=O)n(CCNC(=O)Cc4cccs4)ccn3n2)c1 | i
Cn1cnc(S(=O)(=O)N2CCc3nnc(C4CC4)n3CC2)c1 | i
COc1ccc(CCNC(=O)c2c(C)noc2-c2cccc(F)c2)cc1 | i
Cn1nc(OC(C)(C)C(=O)NCCc2ccccc2)c2cc(CN3CCCC3)ccc21 | 40µM*
CCc1noc(-c2ccn3c(CNC(=O)c4ccc(C)c(F)c4)nnc3c2)n1 | i
SMILES | KDM5B inhibitor
CC(NC(=O)/C=C/c1ccc(Cl)cc1Cl)C1CC2CCC1C2 (stereo not given) | i
Cc1ncc2n1C(=O)N(C1CCN(Cc3ccncc3)CC1)C2 | 40µM*
O=C(NCc1ccccc1)c1cn(C2CN(C(=O)C3CCOC3)C2)nn1 (stereo not given) | i
COc1ccccc1C(=O)NCc1nnc2cc(-c3nc(C4CC4)no3)ccn12 | 28µM*
CCOc1ccc(C(=O)Nc2cccc3ncccc23)cc1 | i
NC(=O)c1cccc(-c2ccc3c(n2)CN(Cc2ccc(F)cc2)C(=O)CO3)c1 | 35µM*
Cc1cccc(C(=O)N2CCC(C(NC(=O)c3ccccc3)C(=O)N3CCCCC3)CC2)c1 (stereo not given) | i
Cc1nnc2ccc(N3CCC(C)CC3)nn12 | i
COc1cc(OC)c(NC(=O)c2c(C)nn(-c3ccc(C)cc3)c2-n2cccc2)cc1Cl | i
C[C@]1(CO)[C@H]2Cc3sc(NC(=O)c4ccco4)nc3[C@@H](CC(=O)NCc3ccccc3)[C@]2(C)CC[C@H]1O | i
COc1ccc(-c2ccc3c(c2)C(=O)N2CC[C@H](n4nnc(C(N)=O)c4C(N)=O)C[C@H]2C(=O)N3)c(OC)c1 | i
COc1ccc(C(=O)NCC2(COc3ccccc3)C[C@@H](O)[C@@H](O)C2)cc1 (stereo not given in full) | i
O=C1Cc2c(-c3ccsc3)n[nH]c2CN1CC1CCOCC1 | i
CN(Cc1ccccc1)c1ncnc2c1CCN(C(=O)[C@@H](N)CO)CC2 | i
O=C(N[C@H]1[C@H](O)[C@H](O)C[C@@H]1c1ccccc1)c1ccccn1 | i
COc1ccc(-c2[nH]nc3ncc(-c4ccc(OC)nc4)nc23)c(C)c1 | i
CSCCC(=O)N1CCOC(Cc2cccc3ccccc23)C1 (stereo not given) | i
c1ccc(-n2cc(CN3CCCCC3c3ccccn3)nn2)cc1 (stereo not given) | 28µM*
Cc1nonc1CN1CCN(C(C(=O)O)c2c[nH]c3ccccc23)CC1 (stereo not given) | i
COCCOc1ncccc1-c1noc([C@@H]2CCCN2Cc2ccc(S(C)(=O)=O)cc2)n1 | i
Cc1cc(Cl)ccc1S(=O)(=O)NCCn1c(C)cnc1C1CCC1 | i
CCc1ccc(N2C(=O)CC(c3cc(OC)ccc3OC)C3=C2COC3=O)cc1 (stereo not given) | i
CCOC(=O)N1CCC(Oc2cnc3c(ccn3-c3cncnc3)c2)CC1 | i
CC(=O)Nc1ccc(CN2CCC3(CC(C)=NO3)C2)cc1 (stereo not given) | i
CC(OC(=O)c1ccc(CS(C)(=O)=O)cc1)C(=O)c1ccc(F)cc1 (stereo not given) | i
SMILES | KDM5B inhibitor
O=C(NC1CCN(Cc2ccccc2)CC1)C1CCc2ncc(-c3ccsc3)n2C1 (stereo not given) | i
O=c1cc(-c2cccnc2)oc2c(-c3ccccc3Oc3ccccc3)nccc12 | i
CN1CC(=O)N(C2CCNC2)Cc2c(NCCc3cccc(F)c3)ncnc21 (stereo not given) | i
CCOc1ccc(-c2ccnc(N3CCNC(C)C3)n2)cc1C(=O)O (stereo not given) | 28µM*
CCCn1nc(C(=O)OCC(=O)Nc2c(C)cccc2C)c2ccccc2c1=O | i
O=C(c1ccc2c(c1)CCCC2)N1CCN(c2nc3ccc(F)cc3s2)CC1 | i
COc1cc(OC)c(NC2=C(c3ccc(C(F)(F)F)cc3)C(=O)c3ccccc32)cc1Cl | i
CS(=O)(=O)N[C@H]1C[C@H]2C(=O)Nc3cc(Cl)ccc3C(=O)N2C1 | i
COc1ccc(-c2cc(-c3cccc(NC(C)=O)c3)cn3cncc23)cc1 | 8.9µM*
COc1ccccc1NC(=O)c1cc2c(N3CCSCC3)nc(C)cn2n1 | 28µM*
Fc1cccc(CNc2ccc3nnc(-c4ccccn4)n3n2)c1 | i
COc1cccc(CN2CCc3c(cc(C(=O)Nc4ccccc4)n3C)C2)c1 | i
O=C(CCCCCCCCN1C(=O)c2ccccc2C1=O)N1CCOCC1 | i
C=CCNC(=O)c1ccc(CNC(N)=O)cc1 | i
CCOc1ccc(CC(=O)N2CCC3(CC2)N=C(c2ccc(Cl)cc2)NO3)cc1 | 16µM*
O=[S+]1([O-])NC2(CCN(CC3CCCCC3)CC2)COc2ccccc21 | 71µM*
Cc1cccc(C(=O)NCC2Cn3cccc3C(=O)N2Cc2ccccc2)c1 (stereo not given) | i
Cc1cccc(OCC(=O)NC(C)C(=O)N2CCN(c3ccccn3)CC2)c1 (stereo not given) | 35µM*
CN(Cc1ccccc1)S(=O)(=O)c1ccc(-c2nc(C#N)c(NCc3ccc(F)cc3)o2)cc1 | i
O=C(NCC1Cn2cccc2CN1Cc1ccccc1)c1ccncc1 (stereo not given) | 28µM*
CCC(=O)N1CCC2(CC1)OCC(C(=O)NCC1CCCO1)N2C(=O)c1cccc(OC)c1 (stereo not given) | i
COc1cccc(-c2cc3c(=O)n(CCNC(=O)Cc4cccc(F)c4)ccn3n2)c1 | i
O=C1c2cnc(-c3cccc(F)c3)nc2OCCN1c1ccccc1 | i
COc1c(O)cnn(-c2ccccc2)c1=O | i
COc1ccccc1N(CC(=O)NCCSCc1ccccc1)S(=O)(=O)c1ccc(C)cc1 | i
Cc1ccc(Cl)cc1NC(=O)c1csnn1 | i
Cc1ccc([S+](=O)([O-])N2CCCN(c3nc4ncccc4o3)CC2)cc1 | i
Cn1ncc2c(C(=O)NCc3cccnc3)cc(-c3ccc(Cl)nc3)nc21 | 45µM*

Screening data from PubChem.
